Results filed as inconclusive are left out. The source made the active and inactive calls. Calls follow the shape of the dose curve; as a rule, active = well fitted inhibition curve with a large enough effect; inconclusive = small, poorly fitted or top-dose-only effect; inactive = flat fitted curve, though single readings scatter.
Columns and labels:
[1] = target: Glutathione peroxidase 1 (Homo sapiens) (UniProt P07203); assay: Primary qHTS Assay for Inhibitors of Recombinant Selenoprotein Glutathione Peroxidase 1 (GPX1) (AID 1845191); also: nearly all actives have a fitted effect of over 65% in size
Glutathione peroxidase 1 (Homo sapiens), sequence (P07203 whole entry, looked up): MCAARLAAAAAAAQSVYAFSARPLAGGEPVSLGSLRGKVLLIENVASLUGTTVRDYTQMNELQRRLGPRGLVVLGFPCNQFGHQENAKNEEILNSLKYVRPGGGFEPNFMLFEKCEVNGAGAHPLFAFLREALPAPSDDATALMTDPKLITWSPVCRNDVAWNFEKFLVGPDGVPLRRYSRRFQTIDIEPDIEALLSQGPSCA
Summary of the method: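 Recombinant GPX1 (10 nM final) was preincubated with compound for 30 min at room temperature, then reacted with 1 mM GSH, 0.5 mM CHP, 0.5 mM NADPH and 100 nM glutathione reductase; NADPH fluorescence (340/450 nm) was read at 0 and 15 min.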

[2] = target: Phospholipid hydroperoxide glutathione peroxidase GPX4 (Homo sapiens) (UniProt P36969); assay: Primary qHTS Assay for Inhibitors of Recombinant Selenoprotein Glutathione Peroxidase 4 (GPX4) (AID 1845192); also: nearly all actives have a fitted effect of over 65% in size; as to activity change, negative = inhibition: series mostly up to about 50 µM; % is scaled to controls: 0 for no effect and ±100 for the full control effect
Phospholipid hydroperoxide glutathione peroxidase GPX4 (Homo sapiens), sequence (P36969 whole entry, looked up): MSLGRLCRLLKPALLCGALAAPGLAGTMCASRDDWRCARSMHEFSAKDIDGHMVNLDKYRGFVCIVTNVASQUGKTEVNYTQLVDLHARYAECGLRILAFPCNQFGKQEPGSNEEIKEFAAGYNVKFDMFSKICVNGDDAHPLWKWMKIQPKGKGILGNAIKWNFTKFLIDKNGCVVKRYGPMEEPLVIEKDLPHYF
Summary of the method: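 GR-coupled readout: 100 nM GR, 1 mM GSH, 0.5 mM NADPH; NADPH fluorescence (ex 340/em 450 nm) read at t=0 and after 15 min RT. GPX4 200 nM, preincubated 30 min with compound; substrate 0.5 mM CHP.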

[3] = target: Luciferin 4-monooxygenase (Photinus pyralis) (UniProt P08659); assay: Primary firefly luciferase (FLuc) qHTS assay for identification of artifact compounds. (AID 1845220); also: nearly all actives have a fitted effect of over 60% in size;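 as to activity change, negative = inhibition: series mostly up to about 54 µM; plate controls were DMSO vehicle for no effect and no enzyme for full effect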
Summary of the method: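 In this counter-screen for luciferase artifacts, test compounds met substrate (10 uM each luciferin and ATP) before 10 nM enzyme started the reaction. Light output was measured 5 min later.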

COc1cc2c(c(O)c1OC/C=C(\C)CC/C=C(/C)CCC=C(C)C)CN(C(CCC(=O)O)C(=O)O)C2=O (centres undefined)
inactive: Potency [1] | Potency [2] | Potency [3]

O=C(Nc1ccc(N2CCC(C(=O)N3CCOCC3)CC2)cc1)c1cnc(Oc2ccccc2)nc1
inactive: Potency [1] | Potency [2] | Potency [3]

COc1ccc2c(c1)N1C(=O)C[C@@]34C=CC[N@+]5([O-])CC[C@H]2[C@H](CC3)[C@@]145
inactive: Potency [1] | Potency [2] | Potency [3]

C[C@H]1CC(=O)C2=C(C1)C(O)C(O)[C@@]1(O)[C@H]2C(=O)c2cccc(O)c2[C@@H]1O (some centres undefined)
inactive: Potency [1] | Potency [2] | Potency [3]

O=C(Cc1ccc(Cl)cc1)Nc1cnccc1C(=O)O
inactive: Potency [1] | Potency [2] | Potency [3]

CC/C=C\[C@H](O)[C@H](O)C1=C(C)C(=O)[C@]2(O1)C(=O)N[C@@](O)(C(=O)c1ccccc1)[C@@H]2O
inactive: Potency [1] | Potency [2] | Potency [3]

CC1C(=O)OCC2=CC[N+]3([O-])CCC(OC(=O)C(C)(O)C1(C)O)C23 (centres undefined)
inactive: Potency [1] | Potency [2] | Potency [3]

CC1(C)C[C@H](O)C[C@@]2(C)[C@H]1[C@H](O)C=C1COC(=O)[C@@]12O
inactive: Potency [1] | Potency [2] | Potency [3]

CC(=O)OC[C@@]12C(=O)C[C@@H](C)[C@]3(C[C@@H](c4ccoc4)OC3=O)[C@H]1CC[C@H](OC(C)=O)[C@]21CO1
inactive: Potency [1] | Potency [2] | Potency [3]

O=C(O)Cc1cn([C@@H]2O[C@H](CO)[C@@H](O)[C@H](O)[C@H]2O[C@@H]2O[C@H](CO)[C@@H](O)[C@H](O)[C@H]2O)c2ccccc12
inactive: Potency [1] | Potency [2] | Potency [3]

CCC(C)/C=C(C)/C=C/C1=CC2=C(Cl)C(=O)C(C)(O)C(=O)C2(O)C(OC)O1 (centres undefined)
inactive: Potency [1] | Potency [2] | Potency [3]

COc1cc(C(=O)OC[C@@]2(O)CO[C@@H](O[C@H]3[C@H](Oc4ccc(O)cc4)O[C@H](CO)[C@@H](O)[C@@H]3O)[C@@H]2O)cc(OC)c1O
inactive: Potency [1] | Potency [2] | Potency [3]

CC1(C(=O)O)CC[C@]2(C(=O)OC3OC(CO)C(O)C(O)C3O)CC[C@]3(C)C(=CCC4[C@@]5(C)CC[C@H](OC6OCC(O)C(O)C6OC6OC(CO)C(O)C(O)C6O)C(C)(C)C5CC[C@]43C)C2C1 (some centres undefined)
inactive: Potency [1] | Potency [2] | activity change, negative = inhibition [3] 0.425% [at 11.6 µM]

CC(C)=CCC[C@@](C)(O)[C@H]1CC[C@]2(C)[C@@H]1[C@H](O)CC1[C@@]3(C)CC[C@H](O[C@@H]4O[C@H](CO)[C@@H](O)[C@H](O)[C@H]4O[C@@H]4O[C@H](CO)[C@@H](O)[C@H](O)[C@H]4O)C(C)(C)[C@@H]3CC[C@]12C (some centres undefined)
inactive: Potency [1] | Potency [2] | Potency [3]

C/C(=C\C1CCC(C)C2CCC3(C)OC123)C(=O)O (centres undefined)
inactive: Potency [1] | Potency [2] | Potency [3]

COc1c(C)c(OCC(O)C(C)(C)O)cc2c1CNC2=O (centres undefined)
inactive: Potency [1] | Potency [2] | Potency [3]

O=C(O)Cc1cn([C@@H]2OC[C@@H](O[C@@H]3O[C@H](CO)[C@@H](O)[C@H](O)[C@H]3O)[C@H](O)[C@H]2O[C@@H]2O[C@H](CO)[C@@H](O)[C@H](O)[C@H]2O)c2ccccc12
inactive: Potency [1] | Potency [2] | Potency [3]

COCCCc1sc(-c2ccccc2)nc1C(=O)Nc1ccccc1-c1nc2cc(CN3CCCC3)cnc2s1
inactive: Potency [1] | Potency [2] | Potency [3]

C=C(C)[C@H]1CC[C@]2(C(=O)O)CC[C@]3(C)C(CCC4[C@@]5(C)CCC(=O)C(C)(C)C5CC[C@]43C)C12 (some centres undefined)
inactive: Potency [1] | Potency [2] | Potency [3]

COc1c2c(c(C)c3c1C(=O)OC3)OC1(C)CC(O)C34OC(OC)(CCC3(C)C1C2)OC4(C)CO (centres undefined)
inactive: Potency [1] | Potency [2] | Potency [3]

CC1=CCC[C@@H]2[C@@](C)(CCc3ccoc3)[C@H](C(=O)O)CC[C@@]12C
inactive: Potency [1] | Potency [2] | Potency [3]

C=C1CC23CC1CCC2C12OC(=O)C(C)(C(O)CC1O)C2C3C(=O)O (centres undefined)
inactive: Potency [1] | Potency [2] | Potency [3]

CC1(C)C(=O)CCC2(C)C1C(O)C=C1COC(=O)C12O (centres undefined)
inactive: Potency [1] | Potency [2] | Potency [3]

COC(=O)C1=COC(O[C@@H]2O[C@H](CO)[C@@H](O)[C@H](O)[C@H]2O)C2C(C)C(=O)CC12 (some centres undefined)
inactive: Potency [1] | Potency [2] | Potency [3]

CC1CC(=O)C2C(O)(C1)CC(O)C13OC1c1c(O)cccc1C(=O)C23O (centres undefined)
inactive: Potency [1] | Potency [2] | Potency [3]

CC1OC(OC2C(OC3C(O[C@H]4CC[C@@]5(C)C(CC[C@]6(C)C5C(=O)CC5=C7CC(C)(C)CC(O)[C@]7(C)CC[C@]56C)C4(C)C)OC(C(=O)O)C(O)C3O)OCC(O)C2O)C(O)C(O)C1O (some centres undefined)
inactive: Potency [1] | Potency [2] | activity change, negative = inhibition [3] 0.49% [at 11.6 µM]

CC/C=C\CC1C(CC(=O)O)CCC1OC1OC(CO)C(O)C(O)C1O (centres undefined)
inactive: Potency [1] | Potency [2] | Potency [3]

COc1ccc(/C=C/C(=O)O[C@@H]2[C@@H](O)[C@@H](O)[C@H](O[C@H]3[C@@H]4C=CO[C@@H](O[C@@H]5O[C@H](CO)[C@@H](O)[C@H](O)[C@H]5O)[C@@H]4[C@@]4(CO)O[C@@H]34)O[C@H]2C)cc1
inactive: Potency [1] | Potency [2] | Potency [3]

Cc1c(C)c(NCC(=O)N(C)C2CCN(Cc3ccc(C(N)=O)cc3)CC2)c(C)c(C)c1N
inactive: Potency [1] | Potency [2] | Potency [3]

COC(=O)c1[nH]c(=O)c2ccccc2c1-c1ccc[nH]1
inactive: Potency [1] | Potency [2] | Potency [3]

C[C@]12CCC[C@](C)(C(=O)O)C1[C@@H](O)[C@@H](O)C13CC(CCC12)C(CO)(O[C@@H]1O[C@H](CO)[C@@H](O)[C@H](O)[C@H]1O)C3 (some centres undefined)
inactive: Potency [1] | Potency [2] | Potency [3]

CCC12CCCN3CCc4c(n(c5ccccc45)C(O)C1)C32 (centres undefined)
inactive: Potency [1] | Potency [2] | Potency [3]

COc1ccc(/C=C/C(N)=O)cc1OC
inactive: Potency [1] | Potency [2] | Potency [3]

Source: PubChem BioAssay (NCATS)
